NTMT1 inhibitor: inhibitors of human N-terminal methyltransferase NTMT1 | Q9BV86 | NTMT1 MTase-Glo SAH luminescence, purified enzyme | Potency, µM (doses to about 114 µM), for inactives: at the top dose activity change, negative = inhibition, usual class: inhibitors | 2.5% of 59,000 active;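 note: potency is the fitted concentration of half-maximal effect; plate controls were DMSO vehicle for no effect and no enzyme for full effect; nearly all actives have a fitted effect of over 65% in size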
Target sequence (Q9BV86 whole entry, looked up): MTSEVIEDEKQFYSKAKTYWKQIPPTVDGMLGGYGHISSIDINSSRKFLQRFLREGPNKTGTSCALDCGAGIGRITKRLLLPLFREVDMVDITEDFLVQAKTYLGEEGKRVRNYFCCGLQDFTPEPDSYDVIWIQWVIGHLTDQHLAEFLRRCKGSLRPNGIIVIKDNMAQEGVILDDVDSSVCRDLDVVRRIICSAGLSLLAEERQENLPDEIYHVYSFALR
HTT-AS act: activates huntingtin-antisense promoter activity | HEK293 HTT-AS promoter firefly luciferase reporter, 24 h; response scale: percent change from vehicle, -100% = no light | Potency, µM (series often up to 57.5 µM), for inactives: at the highest dose activity change, positive = activation, hits mostly activators | 0.24% of 48,000 active | AID 1508624; note: potency is the fitted concentration of half-maximal effect; nearly all actives have a fitted effect of over 55% in size
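Quantitative HTS used concentration series of up to 57.5 uM final on HEK293 luciferase reporter cells, 24 h at 37 degrees C. Readout was Dual-Glo firefly luminescence.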
FH mod: Identification of activators of human fumarate hydratase by quantitative high-throughput screening. Potency, µM (top dose mostly 79.9 µM), for the others: top-dose activity change, negative = inhibition, actives largely listed as inhibitors. AID 1347055, 2019. FH coupled MDH/diaphorase resazurin fluorescence, 15 min. 0.22% of 54,000 active. Fumarate hydratase, mitochondrial (Homo sapiens), P07954; note: potency is the fitted concentration of half-maximal effect; % is set by controls: 0 for no effect and ±100 for the full control effect; the screen sought activators but most active calls are inhibition curves; nearly all actives have a fitted effect of over 45% in size
DRV1 agonist: agonists of human resolvin D1 receptor DRV1 (GPR32) | activation, % at 76.9 µM | CHO-K1 GPR32 beta-arrestin PathHunter luminescence, 90 min; zero percent set by DMSO-only wells | 2.5% of 48,000 active | O75388 | AID 1346428;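 active = activation of at least 60% and not above a set upper limit, about 1 call in 100 departs from these limits; inconclusive = activation of 40% to 60%, or above that upper limit; inactive = activation under 40%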; note: 0% is about no effect
Target sequence (O75388 whole entry, looked up): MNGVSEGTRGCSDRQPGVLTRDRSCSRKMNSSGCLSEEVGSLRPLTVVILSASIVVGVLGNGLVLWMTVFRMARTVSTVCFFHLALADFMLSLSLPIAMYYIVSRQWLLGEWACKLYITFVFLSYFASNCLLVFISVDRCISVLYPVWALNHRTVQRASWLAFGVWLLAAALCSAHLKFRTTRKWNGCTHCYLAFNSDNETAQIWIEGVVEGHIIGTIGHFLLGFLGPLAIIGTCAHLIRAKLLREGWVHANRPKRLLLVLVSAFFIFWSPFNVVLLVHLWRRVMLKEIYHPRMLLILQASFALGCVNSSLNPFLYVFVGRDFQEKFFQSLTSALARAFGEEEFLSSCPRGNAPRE
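Using DMSO wells as EC0, agonist-induced signal was taken as chemiluminescence from beta-Gal reconstituted upon beta-arrestin recruitment to GPR32 in CHO-K1 cells after 90 min compound treatment.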
HTT prom inh: inhibitors of huntingtin promoter activity | HEK293 HTT promoter firefly luciferase reporter, 24 h | Potency, µM (top dose mostly 57.5 µM), without a hit: top-dose activity change, negative = inhibition, usual class: inhibitors | 0.93% of 48,000 active | AID 1508623; note: potency is the fitted concentration of half-maximal effect; nearly all actives have a fitted effect of over 50% in size
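HEK293 luciferase promoter-reporter cells (2,500/well) plated 24 h, then compounds added at up to 57.5 uM final for 24 h at 37 °C. Firefly luminescence by Dual-Glo, normalized to vehicle (0%) and zero RLU (-100%).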
Numbers without * were called inactive; ? = inconclusive; nt = not tested or not shown; ! = not confirmed by another sample; [ ] = remark or other dose. Compounds with a hit are over-represented: about 4.7% of the library has one in this group of screens. Unless noted, calls come from the whole dose curve; as a rule, active = well fitted curve in the direction sought with a large enough effect; inconclusive = small, poorly fitted or top-dose-only effect, or another doubt; inactive = no such curve, though single readings can be large; an effect the other way counts as inactive or inconclusive.

SMILES | NTMT1 inhibitor | HTT-AS act | FH mod | DRV1 agonist | HTT prom inh
Cc1ccc(S(=O)(=O)NCCc2csc3nc(-c4ccccc4C)nn23)cc1 | -5% | -23% | -13% | 80* | -20%
CC(=O)N1c2c(cc(Br)cc2S(=O)(=O)Nc2ccc(OC(F)(F)F)cc2)CC1C (centres undefined) | 8% | -63% | -19% | 31 | 25µM*
CSc1ccc(/C=C/c2nc3ccccc3n2S(=O)(=O)c2ccc(F)c(C)c2)cc1 | 16µM* | ? | -20% | 23 | ?
COc1cc(CNCCSc2nnnn2C)ccc1OCc1ccccc1C | ? | 0% | -6% | 73* | 9%
CCCCCCCCCCCCCCCCCCNC(=O)OC1CCN(C(=O)OC[C@H](COC(=O)N(Cc2cccc[n+]2CC)C(=O)c2ccccc2OC)OC)CC1 | 50µM* | -39% | -10%[53.3 µM] | 30 | ?
CCOC(=O)c1c(-c2ccc(C)cc2C)csc1NC(=O)c1ccccc1Cl | 11% | -12% | -12% | 3 | -7%
Cc1cccc(NC(=O)CSc2nnc(-c3cccs3)o2)c1 | 18% | 25µM* | -7% | -12 | 89%
Cc1nc(-c2ccc(F)cc2)sc1CCNC(=O)c1ccco1 | 9% | ? | 4% | -3 | 7%
COc1ccc(COC(=O)c2[nH]c3c(c2C)C(=O)CC(c2ccc(OC)c(OC)c2)C3)cc1 (centres undefined) | 1% | -74% | -7% | 7 | 10µM*
CCOC(=O)c1c(NC(=O)c2cc(-c3cccc(Cl)c3)on2)sc(C)c1C | nt | nt | nt | -9 | nt
COc1ccc(NC(=O)c2c(-c3ccc(C)cc3)nnc3ccccc23)c(OC)c1 | -8% | -11% | 3% | -26 | -30%
CCc1ccc(CNC(=O)COc2cc(=O)n(CC)c3ccccc23)cc1 | -2% | -29% | -15% | 117* | -39%[11.5 µM]
CCOC(=O)c1cccc(NC(=O)CSc2nc3cc4ccccc4cc3[nH]2)c1 | 17% | 7%[11.5 µM] | -6% | 114* | -3%
COc1cccc(-c2nc(CS(=O)(=O)CC(=O)NCc3cccc(Cl)c3)c(C)o2)c1 | 0% | -20% | 0% | -11 | -14%
COc1ccc(-c2noc(N3CCN(c4ccc(C)cc4)C(C)C3)n2)cc1OC (centres undefined) | -16% | -31% | -8% | 61* | ?
CCOc1cc(CNC(=O)Cn2c(-c3cccs3)cc3cc(F)ccc32)ccc1OC | -3% | -29% | 0% | -8 | ?
CN1Cc2cc(C(=O)N3CCC(C4CCNCC4)CC3)ccc2NC(CC(=O)O)C1=O (centres undefined) | -1%[57.5 µM] | -3% | -4%[53.3 µM] | -7 | 0%
Cc1nc2cc(-c3ccccc3)nn2c(C)c1CCC(=O)NCCc1ccccc1 | 8% | -74% | -11% | 37 | 7.1µM*
Cn1cc(-c2cnn3c(N)c(Br)c([C@H]4CCCNC4)nc23)cn1 | -13%[57.5 µM] | -31% | -12%[53.3 µM] | nt | ?
COc1ccc(-n2c(=O)c3ccc(C(=O)NCc4ccc(C)cc4)cc3n(CC(=O)Nc3ccc(F)cc3)c2=O)cc1 | 46% | -12% | 8% | 94* | -9%
O=C(Nc1ccc(Cl)cc1)N1CCN(c2ccc3nnc(-c4ccccc4)n3n2)CC1 | 0% | -42% | ? | 19 | ?
NC1=N[C@@]2(c3cc(NC(=O)c4ccc(F)cn4)ccc3F)COC[C@H]2CS1 | 8% | nt | nt | nt | nt
COc1ccc(-c2nnc(C3CCN(C(=O)c4ccccc4F)CC3)o2)cc1 | ? | -88% | 2% | -13 | ?
Cc1oc(-c2ccc(Cl)cc2)nc1CS(=O)CC(=O)NCc1ccc(Cl)cc1 (centres undefined) | -1% | -21% | -11% | -9 | ?
CCOC(=O)c1[nH]c(C)c(C(=O)NCCc2ccccc2)c1C | -21% | 7.9µM* | -3% | 85* | 38%
SMILES | NTMT1 inhibitor | HTT-AS act | FH mod | DRV1 agonist | HTT prom inh
COc1ccc(OC)c(NC(=O)CSc2n[nH]c(-c3ccccc3Cl)n2)c1 | 0% | -21% | 7.9µM* | 13 | -21%
COc1ccc2nc(S(=O)Cc3ncc(C)c(OC)c3C)[nH]c2c1 (centres undefined) | 32µM*! | -29% | 5%[53.3 µM] | -11 | -27%
CC1=C(C(=O)Nc2ccc(C)cc2C)C(C(C)C)n2nc(SCc3ccccc3Cl)nc2N1 (centres undefined) | 6% | -13% | -1% | -1 | -11%
CCOc1ccc(CN2CCN(Cc3ccc4c(c3)c3ccccc3n4CC)CC2)cc1 | -17% | -58% | -18% | -9 | 32µM*
CCn1cc2nc(SCc3cccc(C)c3)n(CCc3ccccc3)c(=O)c2n1 | 10% | -4% | 40µM* | 3 | -29%
CC(C)Sc1ncc(Cl)c(C(=O)Nc2ccc(S(=O)(=O)N3CCCCC3C)cc2)n1 (centres undefined) | 3% | -38% | -26% | -17 | ?
CCOc1cccc(C2CC(=O)Nc3cc4c(cc32)OCCO4)c1 (centres undefined) | -3% | -42% | -9% | -6 | ?
CCOC(=O)N1c2ccc(C(F)(F)F)cc2[C@@H](N(Cc2cc(C(F)(F)F)cc(C(F)(F)F)c2)C(=O)OC)C[C@H]1CC | -3% | -12% | 7%[53.3 µM] | nt | -31%
Cc1occc(=O)c1O[C@@H]1O[C@H](CO[C@@H]2OC[C@](O)(CO)[C@H]2O)[C@@H](O)[C@H](O)[C@H]1O | -6%[29.8 µM] | nt | 6%[53.3 µM] | nt | nt
CC(C)C1C(=O)Nc2ccc(S(=O)(=O)NCCc3ccc(Cl)cc3)cc21 (centres undefined) | -7% | -30% | 0% | 87* | ?
CC1CCN(S(=O)(=O)c2cc(C(=O)NCc3ccc(N(C)C)cc3)n(C)c2)CC1 | 89µM* | -30% | -5% | 12 | -26%
O=C(Nc1ccccc1-c1cn2c(CN3CCNCC3)csc2n1)c1cnc2ccccc2n1 | 3.5µM*! | -17% | ? | nt | -10%
COc1ccc(-n2c(SCC(=O)N3CCC(C)CC3)nc3c([nH]c4ccccc43)c2=O)cc1 | 16% | -12% | 6% | -2 | -9%
CCOc1ccc(Nc2oc(-c3ccc(COc4ccc(C)cc4)o3)nc2C#N)cc1 | 5% | -13% | -2% | 67* | -21%
Nc1ncnc2c1c(-c1ccc(Oc3ccccc3)cc1)nn2[C@@H]1CCCNC1 | -1%[57.5 µM] | nt | 3% | nt | nt
CCc1nn2c(=O)cc(COC(=O)C(CC)c3ccccc3)nc2s1 (centres undefined) | -1% | -6% | 2% | -9 | ?
CCOc1ccc2nc3cc(N)ccc3c(N)c2c1 | 20µM* | -29% | -10%[53.3 µM] | 44 | -19%
O=C(NC1CC1)c1ccc(Cn2c(SCc3ccc(F)cc3)nc3cccnc32)cc1 | -2% | 10% | -5% | 63* | -8%
Cc1nc(-c2cccnc2)sc1C(=O)Nc1ccccc1-c1cn2c(CN3CCOCC3)csc2n1 | 14% | nt | 3% | nt | nt
COc1cc(/C=C/C(=O)OC[C@H]2O[C@@H](OC3OC=C(C(=O)O)C4C(O)CC(C)(O)C34)[C@H](O)[C@@H](O)[C@@H]2O)cc(OC)c1O (some centres undefined) | 20%[12.6 µM] | nt | 0%[20.6 µM] | nt | nt
Cc1cc2nc(-c3cccc(NC(=O)COc4ccc(C(C)C)cc4)c3)oc2cc1C | -1% | 1µM* | -17% | -6 | 74%
CN(Cc1cc(Br)cc(Br)c1N)C1CCCCC1 | 11% | 2% | 2%[53.3 µM] | 95* | 1%

From PubChem
